In the supplement of paper PMC3334620:
Over roughly 33,000 sequences, “E-score (-0.5 to 0.5)” has its median near -0.032; the highest 2% begin near 0.36. Shown is part of a subset that was picked to be rich in the highest values.

Biological target: T1, Sko1 (UniProt Q02100)
T1 sequence: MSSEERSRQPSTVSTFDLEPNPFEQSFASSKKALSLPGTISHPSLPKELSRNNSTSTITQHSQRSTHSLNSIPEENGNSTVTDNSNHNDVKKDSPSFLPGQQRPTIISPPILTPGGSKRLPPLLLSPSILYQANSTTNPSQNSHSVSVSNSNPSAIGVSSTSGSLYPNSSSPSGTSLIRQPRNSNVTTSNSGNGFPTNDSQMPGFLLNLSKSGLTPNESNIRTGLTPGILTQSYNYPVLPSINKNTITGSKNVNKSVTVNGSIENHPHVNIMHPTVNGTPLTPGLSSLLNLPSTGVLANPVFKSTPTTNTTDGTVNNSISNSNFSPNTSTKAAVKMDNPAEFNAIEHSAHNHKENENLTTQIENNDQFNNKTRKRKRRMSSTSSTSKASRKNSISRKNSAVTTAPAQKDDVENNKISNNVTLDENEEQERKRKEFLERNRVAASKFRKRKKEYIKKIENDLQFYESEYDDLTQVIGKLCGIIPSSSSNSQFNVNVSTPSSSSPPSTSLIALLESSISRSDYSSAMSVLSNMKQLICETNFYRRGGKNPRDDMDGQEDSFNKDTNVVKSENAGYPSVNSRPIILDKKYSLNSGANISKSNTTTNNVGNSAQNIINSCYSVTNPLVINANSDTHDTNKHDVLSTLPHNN
Test: PBM E-score (8-mer binding enrichment) (E-score (-0.5 to 0.5)); higher = stronger / more preferred TF binding
Settings: protein concentration: 200 nM; construct: GST-full length
In short: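 Masliner-normalised scans of fluorescent anti-GST signal were the basis for scoring. That signal came from GST-tagged yeast transcription factors applied at about 100-200 nM to double-stranded universal all-10-mer Agilent arrays on fresh or once-stripped slides. Each ungapped eight-base word, pooled with its reverse complement, received an E-score from the Universal PBM Analysis Suite.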

Sequence | PBM E-score
GAACTCTA | -0.0173
CGTGACAA | 0.188
CATCATGG | 0.132
GGTAATGA | 0.115
AGAACGGG | -0.124
AGTATTAG | 0.00871
CATTTACA | 0.103
ACTAGATC | -0.0827
CTGACGTA | 0.489
CAAGTATG | 0.0253
CGTGGCGA | 0.0528
ACGCCAAA | 0.0451
GCAACCGA | -0.129
ATAATACA | 0.208
AACTTACC | -0.0258
AACTCCTT | -0.0253
CAAAAAAA | 0.187
CCGCCATA | -0.182
CTGCACTC | -0.16
ATGTCGTG | 0.239
CGAGTTCA | 0.00744
ACGTCTTC | 0.389
GTCTGATA | -0.114
GACGTAAC | 0.467
CGCGTGAC | 0.267

Sequence | PBM E-score
AACTAACA | 0.124
GAGACCGC | -0.32
ATATTTCG | 0.235
ATATGCGC | 0.0277
AATGACCG | 0.0453
ACGTGGTC | 0.364
CCTCAGAG | -0.374
AAATGATA | 0.266
GACGTTAA | 0.368
CCGACCGG | -0.294
ACGTATAT | 0.453
GCCGTCGC | -0.133
AACCGTAA | 0.0957
ATGATTCC | 0.169
GCCGTAAA | 0.107
ATGGTGGC | -0.29
AGATAGCC | -0.299
AATTACGC | 0.44
GTACGAAC | 0.284
GGCGCACC | -0.36
ACGTGTGG | 0.395
GTTACAAA | 0.213
GTCTCAAA | -0.0308
AAATTCGT | 0.339
ACGTAGTC | 0.425

Sequence | PBM E-score
TAACGTAA | 0.457
CACGTGAG | 0.344
ATACCTGC | -0.102
ATCGTAAT | 0.401
ACTCTCTC | -0.281
GACGTGCA | 0.389
AAACGCAT | 0.0801
CGCCCGGA | -0.211
ACGTATTC | 0.471
CGCTAAGA | 0.0374
GTCGCGTA | 0.363
ATGATCTG | 0.151
ACTACGCA | 0.367
CGGACTGC | -0.0639
AGATGCAT | -0.0801
AAGACGTG | 0.291
CCCGTAGG | -0.194
CGTAGTAC | 0.372
GGCTGGCA | -0.303
ATCATAAA | 0.175
GGCTACAA | -0.0783
GGTAAAAA | 0.0275
ACACTCAG | -0.0491
GAGATCGA | 0.0574
CAGATGAC | 0.37

Sequence | PBM E-score
AATGACAT | 0.4
AGACGCCA | 0.0116
TGATAGAA | 0.0834
AATATGAT | 0.254
AGATACCC | -0.0725
GTAACTTA | 0.262
ATACGTGG | 0.429
ACCGTTCC | -0.0907
ATTCGAAG | 0.0402
ACGTAACA | 0.464
CCGGTCAA | -0.12
CGTGTGGA | 0.00704
AGTAACAG | -0.0766
GGTAATAA | 0.185
AGCTCAAC | -0.147
GACGTAGA | 0.42
AAGTCGAC | 0.0592
AACGTCTA | 0.239
GTGCATGA | 0.133
ACGATAGT | 0.295
CATACCCA | 0.108
ACGGAAAT | 0.226
GTCATAAA | 0.364
CCGTACTA | 0.00949
AACTTTAC | 0.171

Sequence | PBM E-score
GAACCTCA | -0.069
GTAGATTA | 0.269
ACCGCATC | -0.161
ACTACGAC | 0.181
ACCCATAA | -0.118
TCTACTAA | 0.0947
GCGTATCC | 0.142
AGAGTAGC | -0.00834
TACGTTAA | 0.413
CATTTGCG | 0.179
CCTACCGA | -0.168
AGCGTAAT | 0.366
GGCGTGCA | -0.0639
CGTCACAG | 0.438
CTCACTAA | 0.118
GCGTACAA | 0.146
AAAGACTA | 0.026
ACAACGCC | 0.0338
CAAATATC | 0.109
ACTGCGTG | 0.131
GTAATTAC | 0.367
GCGTAGGA | 0.0517
AATATGAG | 0.146
ACGTCGAC | 0.385
GACTGGCC | -0.338

Sequence | PBM E-score
AGTACTCG | 0.0859
AGACGTTG | 0.111
GACGTGCC | 0.266
GAGTAGCA | 0.0153
GCATGCCA | -0.187
CTTTTTAA | 0.112
GGTAACCA | -0.101
ATCACGCC | 0.0558
AGCACATA | 0.0436
CCACTCAG | -0.212
ATGTCGTC | 0.365
ATAATGAG | 0.114
CCTCATCC | -0.292
CTGTATGA | -0.0143
ACCATTGA | 0.0435
TATACGAA | 0.301
TCAAACGA | 0.102
CCGTATAC | 0.0259
ACACTCCT | -0.189
CTAGCTAC | -0.105
GTATGTCA | 0.398
GCACGTAA | 0.459
CCGTATAA | 0.0514
CGTAACGC | 0.34
GATGACCA | 0.0721

Sequence | PBM E-score
GGCGTAAC | 0.0903
CTTCCCGC | -0.0138
ATCATGAG | 0.211
ACTTTACA | 0.158
CATGACAA | -0.00914
ACGTTCTG | 0.256
TATCAGCA | 0.0232
CCCTCATC | -0.29
CTTACGCA | 0.427
GACGTGTA | 0.374
CCGACTCA | -0.246
AAGTTTTA | 0.142
CTACGCAC | 0.315
CTGTACCC | -0.24
ACTCGAAA | 0.0248
CGTCAGTA | 0.327
CCTCATTA | 0.131
AGATGACA | 0.256
CTAAGATA | -0.023
GGGTTGTA | -0.19
AAGCGGGT | -0.268
CGTATTAG | 0.382
CCGTATGC | -0.0726
